# Measured values taken from PubChem BioAssay.
# The source made the active and inactive calls.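 How the source made its calls: active means visual image review flags a hit and inhibition of aggregation exceeds 20%; inconclusive means visual hit but inhibition at or below 20%; inactive means no hit on visual image review.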
# Assay: inhibitors of mutant huntingtin aggregation, primary screen, imaging, exon1htt(103Q)mCFP cells, high-content imaging (AID 483);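 further: compound exposure lasted 3 days before fixation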;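 on nuclei count: percent of the per-plate median nuclei count of sample wells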
# Conditions: exon1htt(103Q)mCFP cell line, aggregate imaging, at 2 µM; inhibition of aggregation: stronger effect = higher value; nuclei count: measured here: cell count, toxicity
Compound,inhibition of aggregation,nuclei count
CC1=C(C(N)=O)C(c2ccc(Cl)cc2Cl)n2ncnc2N1 (stereo not given),18.4% (inactive),105%
Cc1cc2c(s1)c1cnn(CC(=O)NCCc3ccccc3)c(=O)c1n2C,-21.4% (inactive),104%
CCc1c(C)nc(N2CCN(Cc3ccccc3)CC2)[nH]c1=O,17.3% (inactive),120%
O=C1C2CCCN2C(c2ccc(Cl)cc2)N1c1nccs1 (stereo not given),-18.3% (inactive),99.7%
CCCCN(CC)S(=O)(=O)N1CCC(C(=O)NCc2ccc(F)cc2)CC1,-1.2% (inactive),96.5%
O=c1c2nnn(Cc3ccccc3)c2ncn1-c1ccccc1,16.2% (inactive),86.9%
CNC(=O)CN(c1cc(C)ccc1OC)S(=O)(=O)c1ccc(C)cc1,-22% (inactive),107%
CCCCC(CC)C(=O)Nc1ccc(Cl)cn1 (stereo not given),4.5% (inactive),102%
CCOC(=O)N1CCN(S(=O)(=O)c2ccc(Br)s2)CC1,-13.3% (inactive),84.3%
CC(=O)Nc1ccc(S(=O)(=O)n2cnc(C)c2)cc1,-20.6% (inactive),99.8%
Cc1ccc(S(=O)(=O)NCCCNC(=O)N2CCOCC2)cc1,1.3% (inactive),104%
CC(=O)N(c1ccc(N(C(C)=O)S(=O)(=O)c2cccs2)cc1)S(=O)(=O)c1cccs1,11.2% (inactive),99.2%
CCCCNC(=O)c1c(C)cc(=O)oc1C,-12.9% (inactive),141%
COC(=O)c1ccc(CSc2nc3ccccc3c(=O)n2Cc2ccco2)o1,-12.9% (inactive),111%
N#CCCCN1C(=O)C(O)(CC(=O)c2ccc3c(c2)OCCO3)c2ccccc21 (stereo not given),-16.7% (inactive),100%
CN(C)CC(=O)N1c2ccccc2CCc2ccc(NC(=O)c3ccc(N)cc3)cc21,3.6% (inactive),95.1%
CC1=C(C#N)C(=O)NC(C)(C)C1,-3.7% (inactive),100%
O=C(NCCO)c1scc2c1OCCO2,7.6% (inactive),97.2%
O=C(Cn1ccc2ccccc2c1=O)NCCC(=O)NC1CCN(Cc2ccccc2)CC1,2.9% (inactive),83.9%
CCOc1cc2[nH]c(=O)n(CCCCC(=O)N3CCCCCC3)c(=O)c2cc1OCC,4.8% (inactive),86.8%

Compound,inhibition of aggregation,nuclei count
COc1nc(OC)nc(N2CCC(C(=O)NC3CCCCCC3)CC2)n1,6.7% (inactive),87.3%
Cc1ccccc1CN1CCNC1=O,7% (inactive),88.7%
CCC1(CC)C(=O)C(C)(C)C(=O)OC1c1cccs1 (stereo not given),10.4% (inactive),91.1%
O=C(NCc1ccccc1)N1CCn2c(nc3ccccc32)C1,8.2% (inactive),99.6%
CC1CCN(C(=O)CSc2nnc(-c3cccnc3)n2C2CCCCC2)CC1,6.5% (inactive),121%
CCCCNC(=O)Nc1ccnn1C1CCCCC1,-8.6% (inactive),100%
COc1ccc(OC)c(C2=NOC(C(=O)NCCN3CCOCC3)C2)c1 (stereo not given),12.9% (inactive),96%
CCCc1n[nH]c2c1/C(=N/O)CC(c1ccccc1)C2 (stereo not given),3.1% (inactive),93.4%
CCOC(=O)C1CCN(C(=O)c2ccc(OC)cc2OC)CC1,0.1% (inactive),97.6%
CN(CCCC(=O)Nc1ccncc1)S(=O)(=O)c1ccc(Cl)cc1,-13.4% (inactive),106%
CCSc1ncc(C#N)c(=O)[nH]1,-21.7% (inactive),89.7%
CCOc1ccccc1N1C(=O)CC(Sc2ncccc2C(=O)O)C1=O (stereo not given),-13.3% (inactive),105%
COc1ccc(Cn2c(C)nc3c(c2=O)c2nc4ccccc4nc2n3Cc2ccco2)cc1,-1.8% (inactive),100%
CCn1c2ccccc2c2cc(NC(=O)Cc3ccc(S(=O)(=O)N4CCOCC4)s3)ccc21,29.4% (inactive),115%
C/C(Cl)=C\Cn1c(NCCc2ccccc2)nc2c1c(=O)n(C)c(=O)n2C,29.8% (inactive),84.6%
Cc1ccc2cc(CN(CC(C)C)C(=O)C3CCCO3)c(=O)[nH]c2c1 (stereo not given),12% (inactive),90%
COC(=O)C1(C(=O)OC)Sc2ccccc2C1=O,12.5% (inactive),75.3%
CCn1c(CC(=O)Nc2cccc(OC)c2)nnc1SCC(=O)Nc1nccs1,8.8% (inactive),103%
O=C(O)CCc1ccc(-c2cccs2)n1NC(=O)c1ccco1,-10.1% (inactive),107%
c1nc(NCC2CCCO2)c2[nH]cnc2n1 (stereo not given),12.3% (inactive),90.8%
